# Reference: the OligoGym collection
# Biological target: RFX3
# Test: pooled miR-30 sensor sort-seq; sequence = guide strand
# Settings: shRNA
row,Sequence,sensor-assay potency score (higher = more potent)
1,TAAATTTTCAACTTAAGCCCAA,0.019
2,TTCTAGTCTCTGAACCATGTTG,-0.714
3,TACACCAAGACTAACAATCAAC,-1.04
4,TTGTTGTTCGGATTGCTCCATT,-0.745
5,TTGGTATAGACAGTATCGCTTC,-0.105
6,TTGACAACAGTCGACCTTCAGG,-0.926
7,TTGAAGATTCACAACAACGTCC,0.274
8,TTGTTGTACTGGTACTTGCTGT,-0.28
9,TTAAGTGTTGTAAAAATCCTTC,-0.411
10,AATTTGACAACAGTCGACCTTC,0.318
11,TAAATCACCAAACTCGCCCATG,-0.686
12,TAGAATTTGACAACAGTCGACC,-0.732

# Biological target: RGS13
# Test: as above
# Settings: shRNA
row,Sequence,sensor-assay potency score (higher = more potent)
1,TCTGACTTTAGAAATCTGGGGT,0.865
2,ATGATAGTCTCTCTTGTCGAAC,-1.51
3,TTAATTGAACTACATAGGCTTG,-0.858
4,ATAGTCTCTCTTGTCGAACTGT,-0.257
5,TTCCTGATGATAGTCTCTCTTG,-0.749
6,TTGAATATTCTCGTCACTGTGC,0.436
7,TAGGTTTCACATGCCATCCAGA,-0.935
8,TAGTCTCTCTTGTCGAACTGTC,-0.609
9,TTAATGAACATAATAGTAGGAA,0.19
10,TTTTGGTACATTTCTGACTTTA,-0.566
11,TAGAAATTCTGCTCCACCGTGA,0.617
12,TTAAATTTTCAAAAGACTGGGC,-0.0917
